The results in this text go back to PubChem BioAssay.

The experiment deals with Neurogenic locus notch homolog protein 3 (Homo sapiens) (UniProt Q9UM47). Briefly: small molecules binding NOTCH3 protein – biochemical, 635/667 nm fluorescence, primary screen (AID 1096). Particulars: small-molecule microarray, 635 nm fluorescence, higher = more signal.
Sequence of Neurogenic locus notch homolog protein 3 (Homo sapiens) (Q9UM47 whole entry, looked up): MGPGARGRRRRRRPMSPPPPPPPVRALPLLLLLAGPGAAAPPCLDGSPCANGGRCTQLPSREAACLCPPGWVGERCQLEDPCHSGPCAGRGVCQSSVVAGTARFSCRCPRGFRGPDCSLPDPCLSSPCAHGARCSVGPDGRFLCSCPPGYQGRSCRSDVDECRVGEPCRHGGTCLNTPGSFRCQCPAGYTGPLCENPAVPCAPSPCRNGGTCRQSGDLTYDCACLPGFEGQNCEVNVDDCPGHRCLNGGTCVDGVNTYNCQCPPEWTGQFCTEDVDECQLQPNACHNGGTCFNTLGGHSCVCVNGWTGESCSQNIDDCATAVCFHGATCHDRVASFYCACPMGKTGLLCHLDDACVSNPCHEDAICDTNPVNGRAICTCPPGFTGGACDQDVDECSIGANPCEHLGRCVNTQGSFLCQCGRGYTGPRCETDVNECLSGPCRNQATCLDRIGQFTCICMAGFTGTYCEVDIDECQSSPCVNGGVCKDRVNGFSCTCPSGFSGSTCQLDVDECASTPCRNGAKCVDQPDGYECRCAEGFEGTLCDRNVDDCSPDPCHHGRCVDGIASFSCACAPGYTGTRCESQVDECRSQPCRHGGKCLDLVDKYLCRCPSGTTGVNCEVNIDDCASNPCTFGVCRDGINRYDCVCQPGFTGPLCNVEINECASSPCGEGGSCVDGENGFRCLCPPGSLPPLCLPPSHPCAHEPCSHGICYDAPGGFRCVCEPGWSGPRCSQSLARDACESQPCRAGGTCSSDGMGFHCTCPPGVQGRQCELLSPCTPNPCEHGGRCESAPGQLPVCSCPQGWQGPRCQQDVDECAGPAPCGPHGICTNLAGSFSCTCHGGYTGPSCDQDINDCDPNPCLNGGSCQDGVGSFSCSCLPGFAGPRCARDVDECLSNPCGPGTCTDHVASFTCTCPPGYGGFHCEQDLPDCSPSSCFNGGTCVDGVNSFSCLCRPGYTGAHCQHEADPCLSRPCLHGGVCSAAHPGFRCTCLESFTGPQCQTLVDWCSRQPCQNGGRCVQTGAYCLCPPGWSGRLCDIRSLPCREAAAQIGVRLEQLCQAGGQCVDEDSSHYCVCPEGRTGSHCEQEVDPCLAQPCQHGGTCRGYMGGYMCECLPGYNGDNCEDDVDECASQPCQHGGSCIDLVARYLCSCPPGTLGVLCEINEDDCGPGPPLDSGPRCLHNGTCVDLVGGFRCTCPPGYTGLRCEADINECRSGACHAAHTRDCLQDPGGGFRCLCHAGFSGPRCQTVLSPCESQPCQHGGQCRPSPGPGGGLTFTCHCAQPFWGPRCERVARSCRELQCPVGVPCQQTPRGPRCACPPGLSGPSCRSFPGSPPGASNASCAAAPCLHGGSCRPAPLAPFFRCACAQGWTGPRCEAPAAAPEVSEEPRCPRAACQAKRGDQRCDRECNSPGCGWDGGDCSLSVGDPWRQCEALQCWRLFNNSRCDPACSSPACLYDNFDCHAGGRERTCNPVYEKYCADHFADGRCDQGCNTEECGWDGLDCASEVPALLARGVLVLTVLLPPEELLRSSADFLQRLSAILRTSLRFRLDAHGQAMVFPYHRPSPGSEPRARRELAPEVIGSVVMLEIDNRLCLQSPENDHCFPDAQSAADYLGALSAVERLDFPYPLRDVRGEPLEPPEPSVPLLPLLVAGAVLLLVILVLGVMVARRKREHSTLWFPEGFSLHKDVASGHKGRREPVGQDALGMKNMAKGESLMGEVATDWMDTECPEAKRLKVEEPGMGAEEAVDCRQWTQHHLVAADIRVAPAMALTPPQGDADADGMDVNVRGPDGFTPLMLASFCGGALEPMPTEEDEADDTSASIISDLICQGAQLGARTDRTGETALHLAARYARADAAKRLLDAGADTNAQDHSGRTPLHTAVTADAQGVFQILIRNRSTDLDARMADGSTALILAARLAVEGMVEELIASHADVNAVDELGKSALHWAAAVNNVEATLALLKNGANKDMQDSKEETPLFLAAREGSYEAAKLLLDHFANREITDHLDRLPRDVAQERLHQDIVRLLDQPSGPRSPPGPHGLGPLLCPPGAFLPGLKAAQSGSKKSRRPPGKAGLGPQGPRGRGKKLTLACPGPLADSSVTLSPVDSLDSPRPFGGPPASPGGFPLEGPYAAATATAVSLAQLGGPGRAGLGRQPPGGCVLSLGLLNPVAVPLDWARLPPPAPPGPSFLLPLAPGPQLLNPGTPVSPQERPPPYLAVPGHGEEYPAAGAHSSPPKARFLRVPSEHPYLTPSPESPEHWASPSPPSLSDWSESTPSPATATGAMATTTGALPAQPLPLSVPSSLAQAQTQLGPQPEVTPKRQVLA
Compound `CCC(CC)C(O)C1C=CC2C(=O)N(c3ccccc3)C(=O)C2N1Nc1ccc(C(C)C)cc1` (stereo unspecified) registered a composite z-score of 1.03. In turn, `C=C(C)C1CCC(C(O)C2C=CC3C(=O)N(C)C(=O)C3N2N2CCCCC2)CC1` (stereo unspecified) gave a composite z-score of 1.04. `O=C1NC(=O)C2C1C=CC(C(O)c1cccc3ccccc13)N2Nc1ccc(Cl)cc1Cl` (stereo unspecified) registered a composite z-score of 1.04. The figure for `C=CCOC(=O)[C@H]1[C@@H]2C(=O)O[C@@H](c3ccccc3)[C@@H](c3ccccc3)N2[C@@H](c2ccc(OCCOC(=O)[C@@H]3C[C@@H]4C(=O)N[C@@H](CCCCN(C)C)C(=O)N4[C@@H]3c3ccc(O)cc3)cc2)[C@]12C(=O)Nc1ccccc12` is 1.05. `CCOC(=O)C1=CC[C@@H](c2ccccc2C(F)(F)F)N(S(=O)(=O)c2ccc(C)cc2)[C@H]1c1ccc(C#N)cc1` registered a composite z-score of 1.03. The figure for `CCCNC(=O)[C@@H]1c2ccccc2C(=O)N(C(C)C)[C@H]1c1ccc(CO)cc1` is -0.421.
